Results from ChEMBL document CHEMBL2218924, “A broad activity screen in support of a chemogenomic map for kinase signalling research and drug discovery” (Biochem J, 2013).

How the values were obtained:
[1] = molecular target: Tyrosine-protein kinase SYK (Homo sapiens) (UniProt P43405); details: at 10 µM
[2] = molecular target: T1, Mitogen-activated protein kinase kinase kinase 7 (Homo sapiens) (UniProt O43318); details: at 1 µM
T1 sequence (whole entry): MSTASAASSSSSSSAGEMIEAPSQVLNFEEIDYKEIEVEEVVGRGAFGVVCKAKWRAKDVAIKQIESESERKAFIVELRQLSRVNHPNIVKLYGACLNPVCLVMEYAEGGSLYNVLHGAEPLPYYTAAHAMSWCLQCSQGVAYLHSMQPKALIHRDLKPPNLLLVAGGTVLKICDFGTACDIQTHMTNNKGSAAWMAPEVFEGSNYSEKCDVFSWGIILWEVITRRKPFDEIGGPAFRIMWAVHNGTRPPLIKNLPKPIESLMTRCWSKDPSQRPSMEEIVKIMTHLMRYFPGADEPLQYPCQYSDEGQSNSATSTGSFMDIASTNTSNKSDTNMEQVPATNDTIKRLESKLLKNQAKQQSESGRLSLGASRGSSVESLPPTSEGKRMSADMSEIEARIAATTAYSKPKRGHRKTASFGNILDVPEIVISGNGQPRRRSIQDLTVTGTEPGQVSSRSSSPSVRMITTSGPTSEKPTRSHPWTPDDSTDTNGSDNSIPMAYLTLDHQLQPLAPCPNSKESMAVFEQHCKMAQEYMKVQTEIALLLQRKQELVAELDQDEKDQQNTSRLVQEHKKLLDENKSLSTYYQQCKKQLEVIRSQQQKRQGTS

[3] = molecular target: T1, Mitogen-activated protein kinase kinase kinase 7 (Homo sapiens); details: at 10 µM
[4] = molecular target: T2, Serine/threonine-protein kinase TAO1 (Homo sapiens) (UniProt Q7L7X3); details: at 1 µM
T2 sequence (whole entry): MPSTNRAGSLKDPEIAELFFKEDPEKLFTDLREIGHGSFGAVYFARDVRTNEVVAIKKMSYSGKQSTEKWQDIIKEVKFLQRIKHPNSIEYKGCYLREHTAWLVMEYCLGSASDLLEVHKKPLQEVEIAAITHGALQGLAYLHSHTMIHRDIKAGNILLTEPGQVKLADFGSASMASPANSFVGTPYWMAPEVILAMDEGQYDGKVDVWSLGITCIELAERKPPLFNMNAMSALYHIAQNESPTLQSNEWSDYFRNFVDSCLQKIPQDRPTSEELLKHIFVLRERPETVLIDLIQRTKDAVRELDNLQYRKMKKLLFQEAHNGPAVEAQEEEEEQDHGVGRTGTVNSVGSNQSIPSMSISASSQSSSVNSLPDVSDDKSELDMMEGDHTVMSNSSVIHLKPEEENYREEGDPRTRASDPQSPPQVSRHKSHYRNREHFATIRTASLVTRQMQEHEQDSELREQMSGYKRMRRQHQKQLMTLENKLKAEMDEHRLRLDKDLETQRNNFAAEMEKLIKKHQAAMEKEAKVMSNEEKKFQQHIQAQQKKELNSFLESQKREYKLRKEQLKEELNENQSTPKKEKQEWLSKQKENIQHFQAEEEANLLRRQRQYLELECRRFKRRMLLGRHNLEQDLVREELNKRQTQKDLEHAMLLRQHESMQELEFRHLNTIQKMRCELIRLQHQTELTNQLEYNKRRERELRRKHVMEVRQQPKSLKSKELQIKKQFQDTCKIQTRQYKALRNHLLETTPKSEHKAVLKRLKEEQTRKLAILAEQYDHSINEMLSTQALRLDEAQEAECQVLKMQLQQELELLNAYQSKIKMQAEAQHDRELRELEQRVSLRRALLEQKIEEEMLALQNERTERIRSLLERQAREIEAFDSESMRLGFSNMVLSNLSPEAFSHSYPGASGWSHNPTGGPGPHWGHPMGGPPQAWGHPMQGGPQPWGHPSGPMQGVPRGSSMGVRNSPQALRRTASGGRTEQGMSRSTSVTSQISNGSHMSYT

[5] = molecular target: T2, Serine/threonine-protein kinase TAO1 (Homo sapiens); details: at 10 µM
[6] = molecular target: T3, Serine/threonine-protein kinase TAO2 (Homo sapiens) (UniProt Q9UL54); details: at 1 µM
T3 sequence (whole entry): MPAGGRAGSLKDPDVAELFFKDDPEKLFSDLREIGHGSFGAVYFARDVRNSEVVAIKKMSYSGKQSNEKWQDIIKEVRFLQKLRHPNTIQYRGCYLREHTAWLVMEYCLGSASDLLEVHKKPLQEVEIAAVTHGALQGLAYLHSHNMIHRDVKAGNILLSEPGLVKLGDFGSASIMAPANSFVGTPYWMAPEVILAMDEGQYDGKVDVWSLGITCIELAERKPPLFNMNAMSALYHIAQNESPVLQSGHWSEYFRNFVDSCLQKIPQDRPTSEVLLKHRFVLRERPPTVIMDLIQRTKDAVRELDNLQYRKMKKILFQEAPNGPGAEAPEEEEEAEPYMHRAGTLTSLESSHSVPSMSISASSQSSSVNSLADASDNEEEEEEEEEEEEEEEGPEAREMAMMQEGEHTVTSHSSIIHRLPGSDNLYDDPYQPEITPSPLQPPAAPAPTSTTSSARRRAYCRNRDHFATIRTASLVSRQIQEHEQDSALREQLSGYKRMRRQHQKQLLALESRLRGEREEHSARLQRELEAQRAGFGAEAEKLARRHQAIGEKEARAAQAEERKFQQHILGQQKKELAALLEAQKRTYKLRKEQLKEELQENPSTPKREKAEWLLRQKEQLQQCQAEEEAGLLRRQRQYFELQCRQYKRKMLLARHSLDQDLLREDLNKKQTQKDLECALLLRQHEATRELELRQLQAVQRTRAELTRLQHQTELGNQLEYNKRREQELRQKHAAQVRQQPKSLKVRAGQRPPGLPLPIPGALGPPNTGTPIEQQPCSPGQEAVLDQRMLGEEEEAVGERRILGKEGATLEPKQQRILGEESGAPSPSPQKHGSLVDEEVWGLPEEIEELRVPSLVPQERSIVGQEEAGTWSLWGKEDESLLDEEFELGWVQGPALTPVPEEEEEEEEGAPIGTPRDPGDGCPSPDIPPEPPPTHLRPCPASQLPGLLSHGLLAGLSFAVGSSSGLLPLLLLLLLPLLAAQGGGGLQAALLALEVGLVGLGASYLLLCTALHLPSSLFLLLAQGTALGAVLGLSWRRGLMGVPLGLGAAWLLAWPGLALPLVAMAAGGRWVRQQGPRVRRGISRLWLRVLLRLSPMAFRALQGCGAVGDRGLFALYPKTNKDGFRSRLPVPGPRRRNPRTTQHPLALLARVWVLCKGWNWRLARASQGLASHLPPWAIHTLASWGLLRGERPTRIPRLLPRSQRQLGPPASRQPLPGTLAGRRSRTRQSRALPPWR

[7] = molecular target: T3, Serine/threonine-protein kinase TAO2 (Homo sapiens); details: at 10 µM
[8] = molecular target: T4, Serine/threonine-protein kinase TAO3 (Homo sapiens) (UniProt Q9H2K8); details: at 1 µM
T4 sequence (whole entry): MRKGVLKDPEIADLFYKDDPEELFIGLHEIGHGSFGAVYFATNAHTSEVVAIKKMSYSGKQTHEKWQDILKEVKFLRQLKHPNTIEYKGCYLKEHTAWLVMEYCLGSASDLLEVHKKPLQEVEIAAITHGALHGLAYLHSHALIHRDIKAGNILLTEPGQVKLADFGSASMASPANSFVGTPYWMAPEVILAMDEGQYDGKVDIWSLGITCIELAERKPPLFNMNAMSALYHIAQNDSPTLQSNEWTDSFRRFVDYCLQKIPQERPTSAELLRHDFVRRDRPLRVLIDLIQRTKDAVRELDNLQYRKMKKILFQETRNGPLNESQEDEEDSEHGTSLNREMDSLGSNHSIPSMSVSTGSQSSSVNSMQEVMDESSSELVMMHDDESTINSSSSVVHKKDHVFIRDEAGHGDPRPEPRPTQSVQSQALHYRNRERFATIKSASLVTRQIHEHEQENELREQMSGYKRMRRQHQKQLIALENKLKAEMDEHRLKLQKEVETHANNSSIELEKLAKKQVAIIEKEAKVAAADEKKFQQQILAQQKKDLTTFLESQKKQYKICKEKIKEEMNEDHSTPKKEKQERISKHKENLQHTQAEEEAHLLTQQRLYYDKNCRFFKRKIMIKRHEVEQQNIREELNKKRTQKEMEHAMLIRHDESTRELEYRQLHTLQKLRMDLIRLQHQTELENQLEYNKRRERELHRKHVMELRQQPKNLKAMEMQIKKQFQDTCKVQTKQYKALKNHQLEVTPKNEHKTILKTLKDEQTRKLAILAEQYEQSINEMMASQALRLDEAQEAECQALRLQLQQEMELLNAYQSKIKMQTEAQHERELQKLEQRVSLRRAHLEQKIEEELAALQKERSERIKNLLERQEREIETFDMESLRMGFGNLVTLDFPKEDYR

[9] = molecular target: T4, Serine/threonine-protein kinase TAO3 (Homo sapiens); details: at 10 µM
[10] = molecular target: T5, Serine/threonine-protein kinase TBK1 (Homo sapiens) (UniProt Q9UHD2); details: at 1 µM
T5 sequence (whole entry): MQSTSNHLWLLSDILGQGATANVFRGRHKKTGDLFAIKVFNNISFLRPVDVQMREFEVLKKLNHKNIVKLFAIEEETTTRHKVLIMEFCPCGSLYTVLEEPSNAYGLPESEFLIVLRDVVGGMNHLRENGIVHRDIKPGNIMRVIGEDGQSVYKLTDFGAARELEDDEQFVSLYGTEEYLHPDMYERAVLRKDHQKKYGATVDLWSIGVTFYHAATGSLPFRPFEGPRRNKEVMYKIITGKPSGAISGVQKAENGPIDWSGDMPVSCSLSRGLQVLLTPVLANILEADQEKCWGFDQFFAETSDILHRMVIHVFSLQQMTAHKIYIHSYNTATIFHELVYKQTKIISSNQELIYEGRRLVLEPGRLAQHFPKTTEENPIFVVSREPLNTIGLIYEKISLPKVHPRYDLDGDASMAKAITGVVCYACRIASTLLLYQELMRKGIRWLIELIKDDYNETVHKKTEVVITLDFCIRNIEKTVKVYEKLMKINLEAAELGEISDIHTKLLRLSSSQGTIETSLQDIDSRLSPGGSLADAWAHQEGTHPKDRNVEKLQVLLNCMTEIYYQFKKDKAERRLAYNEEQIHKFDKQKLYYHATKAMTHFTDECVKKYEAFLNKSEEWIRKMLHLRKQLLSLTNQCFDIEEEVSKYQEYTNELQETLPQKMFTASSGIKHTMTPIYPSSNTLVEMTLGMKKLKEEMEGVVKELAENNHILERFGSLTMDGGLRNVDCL

Row | SMILES | residual activity [1] | residual activity [2] | residual activity [3] | residual activity [4] | residual activity [5] | residual activity [6] | residual activity [7] | residual activity [8] | residual activity [9] | residual activity [10]
1 | CN(C)c1ccc(/C=C2\C(=O)Nc3ccccc32)cc1 | 91% | 100% | 81% | 113% | 90% | 99% | 89% | 100% | 91% | 81%
2 | O=C(Nc1cccc(Nc2cc(Nc3cccc(C(F)(F)F)c3)ncn2)c1)C1CC1 | 105% | 95% | 95% | 100% | 73% | 94% | 80% | 100% | 96% | 89%
3 | COc1ccc(C(=O)Nc2sc3c(c2C(N)=O)CCCC3)cc1OC | 89% | 86% | 86% | 97% | 86% | 92% | 83% | 91% | 93% | 72%
4 | Cc1nc(-c2ccccc2)c(-c2ccncc2)o1 | 116% | 103% | 97% | 103% | 79% | 120% | 108% | 107% | 101% | 102%
5 | Nc1ccc2ncnc(NCCc3ccc(Oc4ccccc4)cc3)c2c1 | 78% | 92% | 72% | 103% | 88% | 90% | 91% | 110% | 92% | 94%
6 | Cc1cc2ncc(-c3ccccc3)nc2cc1C | 108% | 96% | 95% | 109% | 101% | 106% | 91% | 100% | 101% | 86%
7 | Nc1cccc(-c2cc3c(Oc4cccc(O)c4)ncnc3[nH]2)c1 | 3% | 48% | 8% | 82% | 39% | 78% | 26% | 84% | 37% | 70%
8 | CO[C@H]1C[C@@H]2CC[C@@H](C)[C@@](O)(O2)C(=O)C(=O)N2CCCC[C@H]2C(=O)O[C@H]([C@H](C)C[C@@H]2CC[C@@H](O)[C@H](OC)C2)CC(=O)[C@H](C)/C=C(\C)[C@@H](O)[C@@H](OC)C(=O)[C@H](C)C[C@H](C)/C=C/C=C/C=C/1C | 78% | 89% | 82% | 102% | 87% | 99% | 96% | 97% | 85% | 63%
9 | Oc1ccc(Nc2nc(-c3ccc(Cl)cc3)cs2)cc1 | 114% | 112% | 98% | 106% | 85% | 118% | 89% | 99% | 95% | 114%
10 | COc1ccc(CNc2nc(N(CCO)CCO)nc3c2ncn3C(C)C)cc1 | 114% | 92% | 82% | 96% | 81% | 96% | 95% | 92% | 71% | 69%
11 | COc1cc2ncnc(Nc3ccc(O)c(Br)c3)c2cc1OC | 68% | 81% | 62% | 86% | 48% | 98% | 75% | 82% | 61% | 41%
12 | CCOc1cc2ncnc(Nc3cccc(Br)c3)c2cc1OCC | 58% | 95% | 83% | 86% | 73% | 101% | 84% | 100% | 81% | 70%
13 | O=C(Nc1cccc(Nc2nccc(Nc3cccc(C(F)(F)F)c3)n2)c1)C1CC1 | 75% | 105% | 99% | 95% | 56% | 92% | 29% | 104% | 67% | 78%
14 | C[C@@H](N)[C@H]1CC[C@H](C(=O)Nc2ccncc2)CC1 | 102% | 109% | 113% | 93% | 78% | 112% | 109% | 105% | 103% | 107%
15 | O=Nc1c(-c2c(O)[nH]c3ccccc23)[nH]c2ccccc12 | 60% | 64% | 71% | 83% | 39% | 75% | 26% | 85% | 28% | 9%
16 | O=c1c2ccccc2[nH]c(=S)n1CCN1CCC(=C(c2ccc(F)cc2)c2ccc(F)cc2)CC1 | 68% | 97% | 83% | 109% | 88% | 107% | 79% | 109% | 86% | 91%
